Source: the supplement of paper PMC10849652
Of roughly 7,900 targets only a part is listed; those with a hit were picked by preference. About 0.6% of all pairs of compound and target were hits.

Experiments:
Assay in all cases: log2 fold change, soluble protein after heating vs DMSO (PISA); higher = thermal stabilisation; K562 cells, 10 uM, 30 min; active = over 0.2 and 3.5 SD of the protein, either way, in both replicates (recomputed)
saracatinib = compound: CN1CCN(CCOc2cc(OC3CCOCC3)c3c(Nc4c(Cl)ccc5c4OCO5)ncnc3c2)CC1 [saracatinib]
Outline: (§1)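 Thermal stability values are relative to control samples and come from duplicates. They are expressed as log2 fold changes. For measurement, K562 cells (2×10^6 cells/mL) received 10 μM compound for 30 min, and aliquots were heated for 3 min over 48°C-58°C, pooled, and extracted at 4°C in PBS with 0.5% NP-40. Soluble protein, the supernatant after 21,000xg for 90 min, was quantified by TMTpro 16plex LC-MS/MS with equalised channel sums.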

sotrastaurin = compound: CN1CCN(c2nc(C3=C(c4c[nH]c5ccccc45)C(=O)NC3=O)c3ccccc3n2)CC1 [sotrastaurin]
Outline: as §1

alvocidib = compound: CN1CC[C@H](c2c(O)cc(O)c3c(=O)cc(-c4ccccc4Cl)oc23)[C@H](O)C1 [alvocidib]
Outline: as §1

Tubastatin A = compound: CN1CCc2c(c3ccccc3n2Cc2ccc(C(=O)NO)cc2)C1 [Tubastatin A]
Outline: as §1

[1] = compound: CNC(=O)C1=CC=CC=C1NC2=NC(=NC=C2Cl)NC3=C(C=C(C=C3)N4CCOCC4)OC
Outline: as §1

defactinib = compound: CNC(=O)c1ccc(Nc2ncc(C(F)(F)F)c(NCc3nccnc3N(C)S(C)(=O)=O)n2)cc1 [defactinib]
Outline: as §1

rucaparib = compound: CNCc1ccc(-c2[nH]c3cc(F)cc4c3c2CCNC4=O)cc1 [rucaparib]
Outline: as §1

[2] = compound: CNc1nc(-c2ccc3c(N)n[nH]c3c2)cc(N2C[C@@H](C(=O)NC3CCCCC3)CC[C@H]2C)n1
Outline: as §1

encorafenib = compound: COC(=O)N[C@@H](C)CNc1nccc(-c2cn(C(C)C)nc2-c2cc(Cl)cc(NS(C)(=O)=O)c2F)n1 [encorafenib]
Outline: as §1

[3] = compound: COC(=O)[C@H](CCSC)NC(=O)C1=C(C=C(C=C1)NC[C@H](CS)N)C2=CC=CC=C2
Outline: as §1

Measured: log2 fold change

NAPG (UniProt Q99747)
inactive: saracatinib -0.028 | sotrastaurin -0.075 | alvocidib -0.137 | Tubastatin A 0.048 | [1] 0.031 | defactinib -0.159 | rucaparib 0.044 | [2] 0.053 | encorafenib 0.052 | [3] -0.028

MYH11 isoform 2 (UniProt P35749)
inactive: saracatinib 0.069 | sotrastaurin -0.024 | alvocidib -0.024 | Tubastatin A -0.025 | [1] 0.03 | defactinib -0.039 | rucaparib -0.034 | [2] 0.009 | encorafenib 0.001 | [3] -0.022

NASP (UniProt P49321)
inactive: saracatinib 0 | sotrastaurin -0.045 | alvocidib -0.08 | Tubastatin A 0.012 | [1] 0.073 | defactinib -0.085 | rucaparib -0.11 | [2] -0.041 | encorafenib 0.001 | [3] -0.004

NANS (UniProt Q9NR45)
UniProt Q9NR45, sequence (Q9NR45 whole entry, looked up): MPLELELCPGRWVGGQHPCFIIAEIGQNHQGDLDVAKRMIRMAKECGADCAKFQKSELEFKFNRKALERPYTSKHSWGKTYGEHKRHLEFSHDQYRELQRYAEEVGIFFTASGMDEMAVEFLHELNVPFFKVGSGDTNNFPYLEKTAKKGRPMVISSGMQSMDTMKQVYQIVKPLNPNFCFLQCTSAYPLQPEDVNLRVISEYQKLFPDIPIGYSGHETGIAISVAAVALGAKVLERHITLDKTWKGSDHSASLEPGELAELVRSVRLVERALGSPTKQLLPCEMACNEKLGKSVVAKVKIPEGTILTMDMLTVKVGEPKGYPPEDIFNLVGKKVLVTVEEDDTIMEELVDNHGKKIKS
inactive: saracatinib 0.022 | sotrastaurin -0.058 | alvocidib -0.091 | Tubastatin A -0.026 | [1] 0.034 | defactinib -0.033 | rucaparib -0.084 | [2] 0.051 | encorafenib 0.004 | [3] -0.015

NMD3 (UniProt Q96D46)
inactive: saracatinib 0.043 | sotrastaurin 0.02 | alvocidib -0.012 | Tubastatin A 0.07 | [1] 0.088 | defactinib 0.06 | rucaparib -0.181 | [2] 0.003 | encorafenib 0.028 | [3] -0.052

NUDT21 (UniProt O43809)
UniProt O43809, sequence (O43809 whole entry, looked up): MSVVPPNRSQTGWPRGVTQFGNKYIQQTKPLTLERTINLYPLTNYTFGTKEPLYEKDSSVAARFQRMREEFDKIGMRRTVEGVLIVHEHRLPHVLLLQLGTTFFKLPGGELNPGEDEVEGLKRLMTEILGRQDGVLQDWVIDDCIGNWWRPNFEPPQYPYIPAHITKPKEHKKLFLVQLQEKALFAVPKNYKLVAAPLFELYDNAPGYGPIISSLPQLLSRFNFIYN
inactive: saracatinib 0.028 | sotrastaurin 0.024 | alvocidib -0.017 | Tubastatin A 0.01 | [1] -0.166 | defactinib 0.045 | rucaparib 0.004 | [2] -0.025 | encorafenib -0.015 | [3] -0.034

MYH10 isoform 3 (UniProt P35580)
inactive: saracatinib 0.019 | sotrastaurin -0.058 | alvocidib -0.034 | Tubastatin A 0.002 | [1] 0.024 | defactinib -0.039 | rucaparib -0.056 | [2] -0.005 | encorafenib 0.017 | [3] -0.023

MRPS31 (UniProt Q92665)
inactive: saracatinib 0.031 | sotrastaurin -0.088 | alvocidib 0.04 | Tubastatin A 0.053 | [1] 0.025 | defactinib 0.027 | rucaparib 0.031 | [2] 0.078 | encorafenib 0.041 | [3] 0.016

NUP160 (UniProt Q12769)
inactive: saracatinib 0.155 | sotrastaurin -0.141 | alvocidib -0.078 | Tubastatin A 0 | [1] 0.004 | defactinib -0.11 | rucaparib 0.019 | [2] -0.018 | encorafenib 0.038 | [3] 0.003

MSH2 (UniProt P43246)
inactive: saracatinib -0.006 | sotrastaurin -0.072 | alvocidib -0.111 | Tubastatin A 0.041 | [1] 0.065 | defactinib -0.153 | rucaparib -0.06 | [2] 0.031 | encorafenib 0.062 | [3] -0.037

NPEPPS (UniProt P55786)
inactive: saracatinib -0.013 | sotrastaurin 0.108 | alvocidib -0.077 | Tubastatin A 0.012 | [1] -0.082 | defactinib -0.004 | rucaparib 0.013 | [2] 0.075 | encorafenib -0.032
active: [3] 0.231

NFX1 (UniProt Q12986)
inactive: saracatinib -0.246 | sotrastaurin -0.09 | alvocidib 0.08 | Tubastatin A -0.001 | [1] 0.014 | defactinib 0.009 | rucaparib 0.269 | [2] -0.237 | encorafenib -0.01 | [3] 0

NEU1 (UniProt Q99519)
inactive: saracatinib -0.044 | sotrastaurin 0 | alvocidib -0.033 | Tubastatin A 0.028 | [1] -0.113 | defactinib -0.011 | rucaparib -0.012 | [2] -0.011 | encorafenib -0.012 | [3] -0.019

MT-ND4 (UniProt P03905)
inactive: saracatinib 0.048 | sotrastaurin -0.025 | alvocidib -0.022 | Tubastatin A 0.061 | [1] 0.053 | defactinib -0.143 | rucaparib -0.077 | [2] -0.145 | encorafenib 0.058 | [3] 0.057

NME1 isoform 2 (UniProt P15531)
inactive: saracatinib -0.156 | sotrastaurin 0.049 | alvocidib -0.103 | Tubastatin A -0.024 | [1] -0.087 | defactinib -0.01 | rucaparib 0.035 | [2] 0.069 | encorafenib -0.032 | [3] 0.041

NFATC3 (UniProt Q12968)
UniProt Q12968, sequence (Q12968 whole entry, looked up): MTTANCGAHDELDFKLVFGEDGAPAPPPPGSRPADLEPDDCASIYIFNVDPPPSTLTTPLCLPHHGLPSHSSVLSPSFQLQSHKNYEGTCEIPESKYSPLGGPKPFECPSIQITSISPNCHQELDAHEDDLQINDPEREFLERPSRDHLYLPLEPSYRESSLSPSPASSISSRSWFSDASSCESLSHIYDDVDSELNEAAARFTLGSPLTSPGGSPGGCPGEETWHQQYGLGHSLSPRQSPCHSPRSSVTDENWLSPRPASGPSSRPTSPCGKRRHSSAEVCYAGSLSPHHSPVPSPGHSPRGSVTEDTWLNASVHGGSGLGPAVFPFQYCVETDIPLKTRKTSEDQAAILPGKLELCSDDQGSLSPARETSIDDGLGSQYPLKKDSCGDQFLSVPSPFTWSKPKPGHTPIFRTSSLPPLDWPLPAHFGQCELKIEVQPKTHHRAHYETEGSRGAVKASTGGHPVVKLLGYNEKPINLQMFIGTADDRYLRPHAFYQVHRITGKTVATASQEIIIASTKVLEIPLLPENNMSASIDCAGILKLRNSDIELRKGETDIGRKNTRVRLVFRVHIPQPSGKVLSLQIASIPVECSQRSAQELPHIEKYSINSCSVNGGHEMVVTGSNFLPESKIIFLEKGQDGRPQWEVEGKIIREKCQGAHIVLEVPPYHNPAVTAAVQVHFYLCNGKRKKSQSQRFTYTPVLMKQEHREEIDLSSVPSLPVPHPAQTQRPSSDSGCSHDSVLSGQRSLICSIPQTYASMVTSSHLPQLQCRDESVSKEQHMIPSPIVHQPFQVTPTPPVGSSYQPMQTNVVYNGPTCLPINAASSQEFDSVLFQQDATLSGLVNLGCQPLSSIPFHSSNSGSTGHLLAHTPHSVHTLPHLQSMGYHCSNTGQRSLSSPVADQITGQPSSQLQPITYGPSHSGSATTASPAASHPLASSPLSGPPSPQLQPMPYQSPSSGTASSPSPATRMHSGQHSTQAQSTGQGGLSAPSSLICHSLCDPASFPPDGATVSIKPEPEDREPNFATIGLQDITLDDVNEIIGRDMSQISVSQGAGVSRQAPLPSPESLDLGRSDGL
inactive: saracatinib -0.003 | alvocidib -0.148 | Tubastatin A 0.058 | [1] -0.103 | defactinib -0.208 | rucaparib 0.281 | encorafenib -0.166 | [3] -0.051
active: sotrastaurin -0.451 | [2] -0.539

NDFIP1 (UniProt Q9BT67)
inactive: saracatinib -0.274 | sotrastaurin -0.028 | alvocidib -0.088 | Tubastatin A 0.056 | [1] 0.124 | defactinib 0.015 | rucaparib 0.286 | [2] -0.187 | encorafenib -0.001 | [3] -0.115

NDUFA9 (UniProt Q16795)
inactive: saracatinib -0.003 | sotrastaurin -0.008 | alvocidib -0.022 | Tubastatin A -0.013 | [1] -0.034 | defactinib -0.011 | rucaparib -0.038 | [2] 0.036 | encorafenib 0.048 | [3] -0.004

MRPS2 (UniProt Q9Y399)
inactive: saracatinib -0.243 | sotrastaurin -0.145 | alvocidib 0.005 | Tubastatin A 0.036 | [1] -0.021 | defactinib 0.034 | rucaparib 0.104 | [2] 0.035 | encorafenib 0.084 | [3] -0.088

NMNAT1 (UniProt Q9HAN9)
UniProt Q9HAN9, sequence (Q9HAN9 whole entry, looked up): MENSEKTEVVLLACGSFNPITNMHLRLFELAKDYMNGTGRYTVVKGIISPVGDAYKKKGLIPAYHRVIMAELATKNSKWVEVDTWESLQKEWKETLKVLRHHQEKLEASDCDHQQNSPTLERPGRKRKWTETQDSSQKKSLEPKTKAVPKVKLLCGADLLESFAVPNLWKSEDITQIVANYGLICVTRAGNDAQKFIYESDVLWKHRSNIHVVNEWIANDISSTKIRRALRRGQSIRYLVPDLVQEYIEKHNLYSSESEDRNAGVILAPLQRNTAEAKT
inactive: saracatinib -0.044 | sotrastaurin -0.033 | alvocidib 0.158 | Tubastatin A 0.07 | [1] -0.121 | defactinib 0.237 | rucaparib 0.354 | [2] 0.02 | encorafenib 0.147 | [3] 0.091

NMT1 (UniProt P30419)
inactive: saracatinib -0.046 | sotrastaurin 0.019 | alvocidib 0.001 | Tubastatin A -0.029 | [1] -0.003 | defactinib 0.015 | rucaparib -0.009 | [2] 0.013 | encorafenib -0.002 | [3] 0.024

NAT14 (UniProt Q8WUY8)
UniProt Q8WUY8, sequence (Q8WUY8 whole entry, looked up): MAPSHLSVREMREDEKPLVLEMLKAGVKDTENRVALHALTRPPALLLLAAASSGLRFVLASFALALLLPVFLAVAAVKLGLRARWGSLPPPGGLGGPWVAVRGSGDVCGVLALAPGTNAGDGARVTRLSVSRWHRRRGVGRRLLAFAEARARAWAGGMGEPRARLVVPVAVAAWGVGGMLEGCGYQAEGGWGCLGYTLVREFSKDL
inactive: saracatinib -0.054 | sotrastaurin 0.068 | alvocidib -0.134 | Tubastatin A -0.02 | [1] 0 | defactinib -0.235 | rucaparib -0.002 | [2] -0.005 | encorafenib 0.002 | [3] 0.163

NFYB (UniProt P25208)
inactive: saracatinib 0.111 | sotrastaurin -0.084 | alvocidib 0.162 | Tubastatin A -0.143 | [1] 0 | defactinib -0.001 | rucaparib -0.099 | [2] -0.019 | encorafenib -0.051 | [3] 0.03

NDUFS4 (UniProt O43181)
UniProt O43181, sequence (O43181 whole entry, looked up): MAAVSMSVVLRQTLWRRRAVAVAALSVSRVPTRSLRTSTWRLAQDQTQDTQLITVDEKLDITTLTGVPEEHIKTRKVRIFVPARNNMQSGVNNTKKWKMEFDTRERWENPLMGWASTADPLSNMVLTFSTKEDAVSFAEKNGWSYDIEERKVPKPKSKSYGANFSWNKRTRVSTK
inactive: saracatinib 0.117 | sotrastaurin 0.1 | alvocidib 0.049 | Tubastatin A -0.082 | [1] -0.025 | defactinib 0.035 | rucaparib 0.011 | [2] -0.074 | encorafenib -0.051 | [3] 0.079

NUP98 (UniProt P52948)
UniProt P52948, sequence (P52948 whole entry, looked up): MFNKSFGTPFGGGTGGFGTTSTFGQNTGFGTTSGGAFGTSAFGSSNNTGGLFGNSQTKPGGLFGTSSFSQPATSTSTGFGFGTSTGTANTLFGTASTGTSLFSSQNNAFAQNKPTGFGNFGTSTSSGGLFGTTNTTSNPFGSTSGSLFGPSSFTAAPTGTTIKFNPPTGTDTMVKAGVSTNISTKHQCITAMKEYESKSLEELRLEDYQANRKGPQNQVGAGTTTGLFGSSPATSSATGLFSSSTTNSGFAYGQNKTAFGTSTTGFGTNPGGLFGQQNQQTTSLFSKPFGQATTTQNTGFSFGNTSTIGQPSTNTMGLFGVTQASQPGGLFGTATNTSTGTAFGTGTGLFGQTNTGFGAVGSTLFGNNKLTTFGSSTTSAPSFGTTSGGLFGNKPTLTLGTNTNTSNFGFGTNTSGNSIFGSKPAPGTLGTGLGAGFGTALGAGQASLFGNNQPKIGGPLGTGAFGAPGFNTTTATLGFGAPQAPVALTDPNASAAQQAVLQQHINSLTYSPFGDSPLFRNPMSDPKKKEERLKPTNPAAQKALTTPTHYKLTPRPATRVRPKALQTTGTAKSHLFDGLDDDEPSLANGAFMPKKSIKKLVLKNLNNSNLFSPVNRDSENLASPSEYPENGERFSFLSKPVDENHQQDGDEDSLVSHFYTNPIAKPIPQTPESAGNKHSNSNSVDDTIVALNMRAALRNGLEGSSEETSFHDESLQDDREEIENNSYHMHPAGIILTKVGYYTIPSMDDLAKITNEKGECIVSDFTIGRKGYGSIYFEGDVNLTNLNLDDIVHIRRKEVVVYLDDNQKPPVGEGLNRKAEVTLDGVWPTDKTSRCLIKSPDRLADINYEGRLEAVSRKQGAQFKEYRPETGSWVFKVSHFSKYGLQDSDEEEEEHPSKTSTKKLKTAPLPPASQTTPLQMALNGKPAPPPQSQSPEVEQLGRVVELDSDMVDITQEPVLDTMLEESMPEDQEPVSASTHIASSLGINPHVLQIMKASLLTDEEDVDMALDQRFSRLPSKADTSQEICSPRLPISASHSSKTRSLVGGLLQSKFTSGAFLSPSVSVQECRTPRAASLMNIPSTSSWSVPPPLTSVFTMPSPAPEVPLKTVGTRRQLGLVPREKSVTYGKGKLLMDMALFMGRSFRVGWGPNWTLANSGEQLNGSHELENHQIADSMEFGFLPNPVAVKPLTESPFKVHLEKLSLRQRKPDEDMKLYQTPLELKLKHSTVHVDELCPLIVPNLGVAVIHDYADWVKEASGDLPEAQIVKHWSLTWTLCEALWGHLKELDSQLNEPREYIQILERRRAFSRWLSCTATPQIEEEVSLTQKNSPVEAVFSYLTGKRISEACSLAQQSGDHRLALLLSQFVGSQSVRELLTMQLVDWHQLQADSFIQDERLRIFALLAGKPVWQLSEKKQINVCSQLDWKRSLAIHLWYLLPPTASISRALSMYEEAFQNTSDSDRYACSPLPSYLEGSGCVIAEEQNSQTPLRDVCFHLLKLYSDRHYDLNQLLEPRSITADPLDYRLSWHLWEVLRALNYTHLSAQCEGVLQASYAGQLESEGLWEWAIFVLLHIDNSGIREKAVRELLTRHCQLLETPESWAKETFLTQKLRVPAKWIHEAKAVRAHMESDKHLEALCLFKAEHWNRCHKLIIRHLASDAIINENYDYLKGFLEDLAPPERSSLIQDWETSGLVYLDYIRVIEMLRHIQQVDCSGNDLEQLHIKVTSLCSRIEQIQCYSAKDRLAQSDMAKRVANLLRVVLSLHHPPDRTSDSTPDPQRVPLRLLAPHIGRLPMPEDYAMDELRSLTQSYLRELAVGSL
inactive: saracatinib -0.019 | sotrastaurin -0.072 | alvocidib -0.063 | Tubastatin A 0.041 | [1] 0.018 | defactinib -0.12 | rucaparib 0.063 | [2] -0.037 | encorafenib 0.039 | [3] -0.053

PAFAH1B2 (UniProt P68402)
inactive: saracatinib -0.016 | sotrastaurin 0.097 | alvocidib 0.031 | Tubastatin A -0.058 | [1] -0.029 | defactinib 0.022 | rucaparib 0.037 | [2] 0.078 | encorafenib -0.006 | [3] -0.026

OSBPL8 (UniProt Q9BZF1)
UniProt Q9BZF1, sequence (Q9BZF1 whole entry, looked up): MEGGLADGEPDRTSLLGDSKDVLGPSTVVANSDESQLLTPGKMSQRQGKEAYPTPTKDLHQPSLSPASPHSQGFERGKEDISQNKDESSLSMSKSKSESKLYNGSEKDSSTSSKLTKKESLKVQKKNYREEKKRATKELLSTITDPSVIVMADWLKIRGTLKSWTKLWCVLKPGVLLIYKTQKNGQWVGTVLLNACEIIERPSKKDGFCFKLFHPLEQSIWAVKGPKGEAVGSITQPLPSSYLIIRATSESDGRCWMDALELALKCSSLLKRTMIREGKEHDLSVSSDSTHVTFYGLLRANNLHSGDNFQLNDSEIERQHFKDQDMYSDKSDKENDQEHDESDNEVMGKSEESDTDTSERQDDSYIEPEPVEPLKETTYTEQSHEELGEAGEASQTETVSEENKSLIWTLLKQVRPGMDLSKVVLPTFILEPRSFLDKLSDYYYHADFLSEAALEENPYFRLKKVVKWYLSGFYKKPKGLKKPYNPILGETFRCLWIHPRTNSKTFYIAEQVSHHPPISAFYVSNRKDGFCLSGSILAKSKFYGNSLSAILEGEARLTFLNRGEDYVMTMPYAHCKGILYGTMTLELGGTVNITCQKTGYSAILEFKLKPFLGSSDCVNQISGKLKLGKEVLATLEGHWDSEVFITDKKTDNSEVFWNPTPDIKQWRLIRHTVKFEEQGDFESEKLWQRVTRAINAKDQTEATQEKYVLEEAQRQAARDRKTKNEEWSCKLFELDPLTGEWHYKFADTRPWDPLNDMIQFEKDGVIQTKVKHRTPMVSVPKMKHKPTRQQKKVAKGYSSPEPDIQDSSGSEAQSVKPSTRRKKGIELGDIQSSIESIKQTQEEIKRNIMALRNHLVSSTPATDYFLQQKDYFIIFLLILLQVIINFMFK
active: [2] 0.488
inactive: saracatinib -0.175 | sotrastaurin -0.054 | alvocidib -0.011 | Tubastatin A 0.078 | [1] 0.11 | defactinib 0.025 | rucaparib 0.232 | encorafenib 0.167 | [3] -0.078

NNT (UniProt Q13423)
inactive: saracatinib 0.005 | sotrastaurin 0 | alvocidib -0.024 | Tubastatin A -0.01 | [1] 0.017 | defactinib -0.009 | rucaparib -0.053 | [2] -0.036 | encorafenib -0.001 | [3] -0.014

OTULIN (UniProt Q96BN8)
inactive: saracatinib -0.029 | sotrastaurin -0.044 | alvocidib 0.046 | Tubastatin A 0.019 | [1] -0.009 | defactinib -0.029 | rucaparib 0.02 | [2] -0.053 | encorafenib -0.012 | [3] -0.012
